Compound activity (PubChem)
KCNQ2 pot: potentiators of rat KCNQ2 potassium channel | Potassium voltage-gated channel subfamily KQT member 2 (Rattus norvegicus), O88943 | CHO-K1 KCNQ2, FluxOR thallium flux fluorescence; active compounds read high | B-score at 10 µM | 310,000 tested, 0.54% active;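 active = fluorescence ratio B-score at least 3 SD of library B-scores, with initial fluorescence B-score within 3 of them, cut at about 5.3 in these data; same plate scores as AID 2156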;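 also: B-score of peak minus minimum over baseline fluorescence ratio after K+ and Tl+ stimulus; positive B-score means potentiation of KCNQ2 with more thallium influx and brighter signal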
Target sequence (O88943 whole entry, looked up): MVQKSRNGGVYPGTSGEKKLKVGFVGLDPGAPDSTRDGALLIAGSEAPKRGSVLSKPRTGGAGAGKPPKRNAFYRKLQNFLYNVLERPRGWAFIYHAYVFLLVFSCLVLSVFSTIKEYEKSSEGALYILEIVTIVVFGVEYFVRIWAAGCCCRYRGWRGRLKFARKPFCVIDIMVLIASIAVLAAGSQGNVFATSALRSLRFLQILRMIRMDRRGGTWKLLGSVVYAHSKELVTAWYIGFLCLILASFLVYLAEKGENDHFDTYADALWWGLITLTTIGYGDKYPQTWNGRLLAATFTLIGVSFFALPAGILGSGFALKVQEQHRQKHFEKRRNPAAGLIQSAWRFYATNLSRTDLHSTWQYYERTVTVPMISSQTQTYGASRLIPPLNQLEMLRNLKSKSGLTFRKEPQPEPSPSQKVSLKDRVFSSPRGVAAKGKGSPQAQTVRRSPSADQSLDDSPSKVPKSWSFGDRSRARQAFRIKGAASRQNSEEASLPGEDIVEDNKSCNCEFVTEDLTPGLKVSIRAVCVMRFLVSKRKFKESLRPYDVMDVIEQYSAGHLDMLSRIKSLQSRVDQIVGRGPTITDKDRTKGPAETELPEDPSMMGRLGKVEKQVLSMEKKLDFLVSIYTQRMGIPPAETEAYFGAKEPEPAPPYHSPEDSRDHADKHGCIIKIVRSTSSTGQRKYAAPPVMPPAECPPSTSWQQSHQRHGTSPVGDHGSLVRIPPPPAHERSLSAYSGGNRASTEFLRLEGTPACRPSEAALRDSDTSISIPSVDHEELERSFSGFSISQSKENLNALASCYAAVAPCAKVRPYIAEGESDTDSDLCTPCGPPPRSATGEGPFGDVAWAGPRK
KCNQ2 block: rat KCNQ2 potassium channel inhibitors, primary screen, cell-based, CHO-K1, FluxOR thallium flux, B-score; Potassium voltage-gated channel subfamily KQT member 2 (Rattus norvegicus), O88943; 20 min; active compounds read low; B-score at 10 µM; 310,000 tested, 1.1% active;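 active = fluorescence ratio B-score at most minus 3 library SDs, with starting brightness B-score within 2 library SDs, cut at about -5.5 in these data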
Each line names hits and unclear results; the compound was inactive in the other large screens. Rows were chosen to be rich in hits. Some 1.6% of all compounds tested hit in one or more screens of this group.

COC(=O)[C@@H]1CCCN1C(=O)CCc1nnc(CCC2CCCCC2)o1	none
CCc1csc(CCNC(=O)C2CCC(=O)N(Cc3cccc(C(F)(F)F)c3)C2)n1 (stereo not drawn)	none
Cc1ccc(C(=O)COC(=O)c2ccc(O)cc2)cc1	none (no result: KCNQ2 pot)
COc1ccc(NC(=O)N2CCNC(=O)C2CC(=O)Nc2ccc(F)cc2)cc1 (stereo not drawn)	none (no result: KCNQ2 pot)
COc1ccc(-c2cc(-c3cc(C)ccc3O)[nH]n2)cc1	none
CCCn1c(/C=C/c2ccccc2)nc2ccccc21	KCNQ2 block -6.1
CCOC(=O)c1cc2c(=O)c3ccccc3oc2nc1C	none
CC1(C)C(C=C(Cl)Cl)C1C(=O)N1CCN(c2ccccc2)CC1 (stereo not drawn)	KCNQ2 block -5.7
COC(=O)c1c(C(=O)OC)c(-c2ccc(C(C)(C)C)cc2)n2c1CS(=O)C2 (stereo not drawn)	KCNQ2 block -8
CCOC(=O)CSc1c(-c2ccc(Cl)cc2)[nH]c2ccccc12	none (no result: KCNQ2 pot)
Cc1c(N=Cc2cc(Br)cc(Br)c2O)cccc1C(=O)O	KCNQ2 pot 9.5
CCN(CC)S(=O)(=O)c1cc(NC(=O)CN2C(=O)NC3(CCCc4ccccc43)C2=O)ccc1C (stereo not drawn)	KCNQ2 block -5.8
CC(=O)c1c(N2CCCC2)[nH]c(-c2ccccc2)nc1=S	none
O=c1[nH]c(C(F)(F)F)nc2ccccc12	none
O=C(CSc1nnc(SCc2ccc(Cl)cc2)s1)c1ccc2c(c1)OCO2	none (no result: KCNQ2 pot)
Cc1onc(-c2c(Cl)cccc2Cl)c1C(=O)c1ccc(F)cc1	KCNQ2 pot 6.8
COC(=O)c1ccc(SCC(=O)NC2CCCCC2)c([N+](=O)[O-])c1	none (no result: KCNQ2 pot)
CC(=O)Nc1ccc(NC(=O)C(C)Sc2nc3ccccc3c(=O)n2CC2CCCO2)cc1 (stereo not drawn)	none
CC(C)(C)NC(=O)C(c1ccccn1)N(C(=O)c1csnn1)C1CCCC1 (stereo not drawn)	none
CSCC[C@H](NC(=O)CC(C)(C)C)c1nc2ccccc2[nH]1	none (no result: KCNQ2 pot)
Cn1c(SCC(=O)c2ccc3c(c2)OCCO3)nnc1C1CC1	none
Cc1c(NC2=NC3(CCCCC3)Cc3ccccc32)c(=O)n(-c2ccccc2)n1C	none
COc1ccc(-c2csc(NCCc3nc4cc(C(=O)NCCCO)ccc4n3Cc3ccc(C)cc3)n2)cc1	none (no result: KCNQ2 pot)
COc1ccc([N+](=O)[O-])cc1NC(=O)c1ccc(CN(c2ccccc2)S(C)(=O)=O)cc1	none (no result: KCNQ2 pot)
CCCc1nn2c(=O)cc(CSCC(=O)Nc3cccc(OC)c3)nc2s1	none
COc1ccc(C(CNC(=O)c2oc3cc(C)c(Cl)cc3c2C)N2CCCCC2)cc1 (stereo not drawn)	KCNQ2 block -5.8
Cc1nn(Cc2ccc(Cl)cc2)c(C)c1NC(=O)C(c1ccccc1)c1ccccc1	none (no result: KCNQ2 pot)
COc1ccc(C2CC(c3ccc(C)cc3)=NN2C(=O)CCC(=O)O)cc1OC (stereo not drawn)	none (no result: KCNQ2 pot)
COc1ccc(CC2(C)OC(c3ccccc3)=NN2C(C)=O)cc1 (stereo not drawn)	none (no result: KCNQ2 pot)
CCN(c1ccccc1)S(=O)(=O)c1cc(C(=O)Nc2cccc(Cl)c2)ccc1F	KCNQ2 block -8.1
Cc1cc(C)cc(C(=O)Nc2ccc(NC(=O)Cc3ccccc3)cc2)c1	none
Cc1ccc(C2C3=C(CC(C)(C)CC3=O)N=C3c4ccccc4C(=O)C32)cc1 (stereo not drawn)	none (no result: KCNQ2 pot)
O=C(NNC(=O)c1ccc2ncccc2c1)c1ccc(Cl)cc1	KCNQ2 pot 8.05
Cc1ccccc1-n1nnnc1SCC(=O)N(C)C1CCS(=O)(=O)C1 (stereo not drawn)	none
CS(=O)(=O)N1CCc2cc(NC(=O)c3ccc(Cl)cc3Cl)ccc21	none (no result: KCNQ2 pot)
Cn1nc(-c2ccccc2)cc1NS(=O)(=O)c1ccccc1	none
CN(C(=O)COC(=O)C(Cc1ccccc1)NC(=O)c1ccccc1)c1ccccc1 (stereo not drawn)	KCNQ2 block -5.7
CC(C)[C@H]1CN=C2N(CCNC(=O)CCC3CCCCC3)[C@H](Cc3ccc(O)cc3)CN21	none (no result: KCNQ2 pot)
Cc1cc(C)n(-c2nc3ccccc3nc2N2CCN(C(=O)c3ccc(F)cc3)CC2)n1	none (no result: KCNQ2 pot)
Cc1oc(-c2ccc(Cl)cc2)nc1CN1CCC(C(=O)NCCCN2CCOCC2)CC1	none
O=C(COC(=O)C1CCC(=O)N1)Nc1ccccc1Br (stereo not drawn)	none
CC(=O)c1c(N2CCOCC2)nc2ccc(Br)cc2c1-c1ccccc1	none (no result: KCNQ2 pot)
COc1cccc(Oc2nnnn2-c2ccccc2)c1	none (no result: KCNQ2 pot)
COc1ccc(-c2oc3ccccc3c(=O)c2OCC(=O)O)cc1	none
Cn1nc(C(F)(F)F)c(/C=N/OC(=O)c2ccccc2Cl)c1SCc1ccccc1Cl	KCNQ2 block -5.95
Cc1cc(C(=O)Nc2cc(Br)ccc2O)on1	none (no result: KCNQ2 pot)
O=C(NCc1ccco1)c1ccc(N2CCCCC2)c([N+](=O)[O-])c1	none
CCC1CCCCN1CCCNC(=O)C1CCCN(c2ncnc3c2nc2n3CCCCC2)C1 (stereo not drawn)	none
COc1ccc(N2CCN(C(=O)c3oc4ccccc4c3NC(=O)Cc3ccc(OC)c(OC)c3)CC2)cc1	none (no result: KCNQ2 pot)
O=C(COc1ccccc1)NCCSCc1ccc(Cl)cc1	KCNQ2 block -6.6
COc1ccc(N(C(=O)c2snc(C(N)=O)c2N)C(C(=O)NC2CCCC2)c2cccs2)c(OC)c1 (stereo not drawn)	KCNQ2 block -8.03
COc1ccc(C(CCN2CCCC(C)C2)c2c(OC)cc(OC)c3c(-c4ccccc4)cc(=O)oc23)cc1 (stereo not drawn)	KCNQ2 block -6
COc1cc(C(=S)N2CCCCC2)ccc1OCC(=O)N1CCCC1	none
CCc1ccc(NC(=O)c2nc(S(=O)(=O)Cc3ccccc3)ncc2Cl)cc1	none
Cc1nn(Cc2ccccc2)c(Cl)c1C(=O)OCc1nnc(-c2ccc(Cl)cc2)o1	KCNQ2 block -6.1
CCOc1ccc(C(=O)Nc2ncccc2Cl)cc1	none
O=C(NCc1ccccc1)C(=O)Nc1nc(C23CC4CC(CC(C4)C2)C3)cs1	KCNQ2 pot 5.5
Cc1ccnc(OC(C(=O)O)C(OCc2ccccc2)(c2ccccc2)c2ccc(C(F)(F)F)cc2)n1 (stereo not drawn)	KCNQ2 block -6.1
N#Cc1ccc(-c2nc3cc(Cl)ccc3c(=O)n2O)cc1	none
CC(C)Cn1cc(C(=O)N2CCC(C)CC2)c2c3ccccc3n(C)c2c1=O	KCNQ2 block -7.02
O=S(=O)(NCCSCc1ccc(Cl)cc1Cl)c1ccc2c(c1)OCCO2	none (no result: KCNQ2 pot)
Cc1nn(C)c(=O)n1N(C)c1ncc(C(F)(F)F)cc1Cl	none
Cc1ccc(O)c(C(CC(=O)NC(C)C)c2ccccc2)c1 (stereo not drawn)	none
COc1ccc(C(=O)Nc2ccccc2-c2ccccc2)cc1Cl	KCNQ2 block -6.2
Clc1ccc(-c2nnc(-c3ccccc3)c(N3CCSCC3)n2)cc1	KCNQ2 block -6
Cc1cc(NC(=O)CS(=O)(=O)c2cn(Cc3ccc(F)cc3)c3ccccc23)no1	none (no result: KCNQ2 pot)
CCc1cccc(NC(=O)Cn2cc(C=O)c3ccccc32)c1	none
Cc1nn(C(=O)CNC(=O)c2ccccc2)c(C)c1C	KCNQ2 pot 8.95
CCn1nc(C)c(CNCc2cn[nH]c2-c2cc3ccccc3o2)c1C	none (no result: KCNQ2 pot)
N/C(=N\OC(=O)CCC1CCCC1)c1cccc([N+](=O)[O-])c1	KCNQ2 pot 5.8
COc1ccc(C(CNC(=O)CSc2ccc(Br)cc2)N2CCOCC2)cc1 (stereo not drawn)	none
Cc1ccc2c(c1)N(C(=O)CCC(=O)N1CCN(c3ccccc3)CC1)CCO2	none
CCN(CCNC(=O)C1CCCN(Cc2nc(-c3ccc(OC)cc3)oc2C)C1)c1ccccc1 (stereo not drawn)	KCNQ2 block -8.68
COc1ccc(-c2nc3ccccc3n2Cc2ccccc2)cc1	none (no result: KCNQ2 pot)
CCOc1ccccc1NC(=O)C(=O)CC(=O)c1ccc(OC)cc1	none
CC1=C(C(=O)OC2CCCC2)C(c2ccc(C)o2)C2=C(CC(c3cccs3)CC2=O)N1 (stereo not drawn)	KCNQ2 block -5.7
O=C1c2ccccc2NC(c2ccc(F)cc2)N1Cc1ccco1 (stereo not drawn)	none
COc1ccc(Br)cc1-c1nc(C)c(C(C)=O)n1O	KCNQ2 block -7.19
Cc1cc(C)n2nc(-c3ccco3)nc2n1	none (no result: KCNQ2 pot)
